In PubChem BioAssay (NCI):
The panel holds about 83,000 compounds, 20% with a hit somewhere; the sample as a whole holds those more often.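 Cells were grown in 96-well plates and exposed to the test compound at a single concentration for 48 hours; results are reported as percent growth, with values below 10 considered active.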 A number with no mark means an inactive call. Calls of active or inactive are those of the source.

System: HT29 colon
Experiment: NCI-60 one-dose screen, 48 h (100 = growth as untreated, 0 = no growth, -100 = all killed)
Conditions: 10 µM unless noted
Description: Growth inhibition of the HT29 human tumor cell line is measured as a screen for anti-cancer activity. Cells are grown in 96 well plates and exposed to the test compound for 48 hours. Compounds are tested at a single concentration, which is 10^-5 M for most compounds. The reported endpoint is percent growth (GI% or GIPRCNT), where numbers from 0 - 100% represent growth inhibition, and numbers from -100% - 0 represent cell death. For example, a value of 40 represents 60% growth inhibition. A value of 0 means no net growth occurred over the course of the experiment. A value of -40 indicates 40% of cells at the beginning of the experiment died by the end of the experiment. A value of -100 means all cells are dead at the end of the experiment.
NCI-60 Human Tumor Cell Lines Screen was performed using the standard one-dose NCI protocol, which is described in more detail at https://dtp.cancer.gov/discovery_development/nci-60/default.htm.
Compounds with GIPRCNT values below 10 were considered active. Activity score was based on GIPRCNT using the following formula: […]
Score is 0 for GIPRCNT values of 100 or above, 50 for GIPRCNT values of 0, and 100 for GIPRCNT values of -100.

Structure (SMILES) | growth
N=C(N)c1ccc(-c2ccc(-c3ccc(Cl)cc3)o2)nc1 | -92.9% (active)
Cc1cc2c(c(=O)o1)C(c1ccc(OC(=O)N3CCOCC3)cc1)C(C#N)=C(N)O2 (stereo not given) | 104%
C=C1C(=O)O[C@H]2[C@H]1CC/C(Cn1cc(-c3ccsc3)nn1)=C\CC[C@@]1(C)O[C@@H]21 | -68.5% (active)
NC(N)=NC(N)=Nc1ccccc1-c1ccccc1 | 112%
O=C(/C=C/CN1CCOCC1)Nc1cc2c(Nc3cccc(Cl)c3F)ncnc2cc1OCCOC(F)F | 66.3%
CC[C@H](C)[C@H]1NC(=O)[C@@H](N[C@](C)(O)[C@@H](N)CC(C)C)[C@@H](C)OC(=O)[C@H](Cc2ccc(OC)cc2)N(C)C(=O)[C@@H]2CCCN2C(=O)[C@H](CC(C)C)NC(=O)[C@@H](C)C(=O)[C@H](C(C)C)OC(=O)C[C@@H]1O | -24.6% (active)
O=C(CCl)NCCNc1nccc(Nc2ccc(S(=O)(=O)Nc3ccccn3)cc2)n1 | 4.37% (active)
CCC(=O)Oc1cc(/C=C/C(=O)O[C@H]2C[C@H]3CN4CCc5c([nH]c6cc(OC)ccc56)[C@@H]4C[C@@H]3[C@@H](C(=O)OC)[C@@H]2OC)ccc1OC | -1.66% (active)
COc1cc(NCCCN=C(N)NC(N)=NC(C)C)c2ncccc2c1 | 58.9%
O=C(Nc1ccc(Cl)cc1)c1cc(-c2ccc(F)cc2)c2sc(=O)[nH]c2n1 | 16.9%
COc1cccc(/C=C2\SC(N3CCN(c4ccccn4)CC3)=NC2=O)c1 | 84.7%
COc1ccc(NC(=O)c2cc3ccccc3nc2Nc2cc(OC)c(OC)c(OC)c2)cc1 | 64.3%
c1cncc(CNc2ccccc2-c2nnc(Nc3ccc4c(c3)OCCO4)o2)c1 | 2.31% (active)
CN(C)C1CCC(NC2=CC(=O)C=CC2=O)CC1 (stereo not given) | 116%
CCn1cc(C(=O)O)c(=O)c2cc(F)c(N3CCN(S(=O)(=O)c4ccc(OC)c(OC)c4)CC3)cc21 | 102%
COc1cccc(-c2nc3sccn3c2-c2ccnc(NCCCNS(=O)(=O)c3ccc(F)cc3)n2)c1 | 26.7%
COc1ccc(C(=O)/C=C/c2cc(C(=O)c3cc(OC)c(OC)c(OC)c3)ccc2OC)cc1 | 27.7%
O=C(CC(O)c1ccncc1)c1ccccc1 (stereo not given) | 32.7%
O=S(=O)(NCCNc1cc(-c2cn(-c3ccccc3)nc2-c2ccccc2)ccn1)c1cccc2ccccc12 | 23.6%
Cc1cc(-c2ccccc2)c(C)n1Cc1ccc(Cl)cc1 | 13.8%

Structure (SMILES) | growth
CCN(CC)CCCC(C)N=c1cc(Nc2cc(=NC(C)CCCN(CC)CC)c3cc(OC)ccc3o2)oc2ccc(OC)cc12 (stereo not given) | -42% (active)
O=C(c1ccncc1)N1N=C(c2ccc(Cl)cc2)CC1c1c[nH]c2ccccc12 (stereo not given) | 101%
COc1ccc(/C(=N/O)c2cc(OC)c(OC)c(OC)c2)c(OC)c1N | 13.7%
CCO/C=N/NC(=O)c1ccncc1 | 101%
O=C(CN1CCN(c2cc3c(cc2F)c(=O)c(C(=O)O)cn3C2CC2)CC1)Nc1ccc(C(=O)/C=C/c2ccccc2)cc1 | 11.4%
O=C(Nc1ccccc1)OCC1OCOC(COC(=O)Nc2ccccc2)C1OC(=O)Nc1ccccc1 (stereo not given) | 43.1%
Cc1ccnc2nc(C(=O)OCC(=O)Nc3ccc(-c4ccccc4)cc3)nn12 | 108%
O=C(CCCn1c(=O)c2sc3ccccc3c2n2nnc(-c3ccccc3)c12)NCCc1cnc[nH]1 | -94.1% (active)
O=C(O)c1ccc(-n2cc(CNc3ccc(C(F)(F)F)cc3)c(-c3ccccc3)n2)cc1 | 114%
COc1cc(Br)c(OC)cc1Br | 96.4%
COc1ccc(Cn2cc(COc3cc(/C=C/C(=O)c4cc(OC)c(OC)c(OC)c4)ccc3OC)nn2)cc1 | 13%
CC/C=C\C/C=C\C[C@H](O)C/C=C1/C(=O)C=C[C@H]1C/C=C\CCC(=O)OC | 2.84% [8.25 µM] (active)
COc1ccc(/C=C/c2cc(N3CCOCC3)c3cc(F)c(F)cc3n2)cc1OC | 38.9%
COc1ncc(-c2ccc3ncnc(Nc4cccc(Cl)c4)c3c2)cc1NS(=O)(=O)C1CC1 | 29.7%
COC(=O)CC/C(C)=N\Nc1ccc([N+](=O)[O-])cc1 | 46.6%
C=C1C(=O)O[C@H]2[C@H]1CC/C(COC(=O)NCCc1ccc(Br)cc1)=C\CC[C@@]1(C)O[C@@H]21 | -46.7% (active)
COc1ccc(-c2nc3sccn3c2-c2ccnc(NCCNS(=O)(=O)c3ccc(C(F)(F)F)cc3)n2)cc1 | 14.5%
O=C1Nc2ccc(Br)cc2C1=N/C=c1\[nH]c(=O)/c(=C/c2ccc(Cl)cc2)s1 | 97.9%
COc1ccc(Cl)cc1NC(N)=S | 98.7%
COc1cc(NS(C)(=O)=O)ccc1Nc1c2ccc([N+](=O)[O-])cc2nc2c(C)cccc12 | -0.0847% (active)
